The source of these data is PubChem BioAssay (NCATS).

Results filed as inconclusive are left out. Where a call stands in place of a potency, no number is given. Active and inactive are the calls of the source. Calls come from the whole dose curve; as a rule, active = well fitted cell-killing curve with a large enough effect; inconclusive = small, poorly fitted or top-dose-only effect, or effect the other way; inactive = flat fitted curve, though single readings scatter.
Potency is the fitted concentration of half-maximal effect.

This experiment can be described thus: Cell Viability - LYMP2-003 (AID 965).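 Note: cells exposed to compounds for 24 h before reading; nearly all actives have a fitted effect of over 50% in size.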 The note with it: LYMP2-003 lymphoblastoid cell viability; series mostly up to 92.2 µM. From the text:
NIH Chemical Genomics Center [NCGC]
NIH Molecular Libraries Screening Centers Network [MLSCN]
National Institutes of Environmental Health Sciences [NIEHS]
National Toxicology Program [NTP]
We have developed a 1536-well cell-based assay for quantitative high throughput screening (qHTS) against a number of cell lines to determine in vitro cytotoxicity of small molecules. This particular assay uses a human lymphoblastoid cell line (LYMP2-003) purchased from Coriell Institute for Medical Research.
NCGC Assay Protocol Summary:
The CellTiter-Glo luminescent cell viability assay (Promega) is a homogeneous method to measure the number of viable cells in culture. The end point readout of this assay is based on quantitation of intracellular ATP, an indicator of metabolic activity, using the luciferase reaction. Luciferase catalyzes the oxidation of beetle Luciferin to oxyluciferin and light in the presence of ATP. The luminescent signal is proportional to amount of ATP present.
Using the CellTiter-Glo luminescent cell viability assay, the amount of cellular ATP was measured in the lymphoblastoid cell line with complete culture medium following compound treatment for 24 hours. The assay was performed in opaque white Kalypsys 1536-well plates. In the screen, tetraoctylammonium bromide was used as positive control. Library compounds were measured for their ability to cause acute toxicity in the cell line, as reflected by a decrease in intracellular ATP levels, in a concentration-dependent manner. […] AC50 values were determined from concentration-response data modeled with the standard Hill equation.
qHTS protocol for CellTiter Glo lymphoblastoid cellular assay
[Step] [Parameter] [Value] [Description]
1. Reagent; 5 uL; 2500 lymphoblastoid cells/well
2. Time; 5 hr; 37 C incubation
4. Controls; 23 nL; Tetraoctylammonium bromide 6.4pM to 92 uM
5. Time; 24 hr; 37 C incubation
6. Reagent; 5 uL; CellTiter Glo reagent
7. Time; 30 min; Room Temperature
8. Detection; Luminescence; Viewlux plate reader
Keywords: cell viability, cytotoxicity, lymphoblastoid cell line, luminescence, NTPHTS, NTPHTS_NCGC, NIEHS, DSSTox, MLSMR, MLSCN, NIH Roadmap, qHTS, NCGC
Regarding `CCCC[N+](=O)[O-]`, the Potency entry was “inactive”.

In the case of `Oc1cc(Cl)cc(Cl)c1`, the Potency result was “inactive”.

On to `Cc1cnc[nH]1`, for which the Potency entry was “inactive”.

As for `COC(C)(C)C`, the Potency entry was “inactive”.

`Oc1c(Cl)cccc1Cl`: the Potency entry was “inactive”.

As to `CCOS(C)(=O)=O`, the Potency entry was “inactive”.

As to `Cc1ccc2c(c1N)C(=O)c1ccccc1C2=O`, the Potency entry is “inactive”.

Regarding `CCCN(CCC)c1c([N+](=O)[O-])cc(C(F)(F)F)cc1[N+](=O)[O-]`, the Potency result was “inactive”.

For the compound `COC(=O)Nc1cccc(OC(=O)Nc2cccc(C)c2)c1`, the Potency entry was “inactive”.

On to `Brc1ccc(Oc2ccc(Br)cc2Br)c(Br)c1`, for which the Potency entry is “inactive”.

With `O=[N+]([O-])CCO`, the Potency result was “inactive”.

Regarding `O=[N+]([O-])c1cccc(O)c1`, the Potency result was “inactive”.

As to `CCNCC`, the Potency result was “inactive”.

In the case of `Oc1cccc(Cl)c1Cl`, the Potency entry was “inactive”.

For the compound `C=CCc1cc(OC)c2c(c1)OCO2`, the Potency entry was “inactive”.

`Oc1cc(Cl)c(Cl)c(Cl)c1Cl`: the Potency entry is “inactive”.

On to `[O-][Cl+2]([O-])O`, for which the Potency entry is “inactive”.

On to `CC(Cl)CCl` (stereo not given), for which the Potency result is “inactive”.

Consider `Cc1ccc(N)cc1C`, for which the Potency entry was “inactive”.

Regarding `O=[N+]([O-])c1ccccc1O`, the Potency result is “inactive”.

Take `CN(C)c1ccc(N)cc1`: the Potency was 50.1 µM (active).

For the compound `CC(=O)NNc1ccccc1`, the Potency entry is “inactive”.

On to `CC(=O)CCC(C)=O`, for which the Potency result is “inactive”.

For the compound `O=c1ccc(=O)[nH][nH]1`, the Potency result was “inactive”.

On to `O=[N+]([O-])c1ccccc1-c1ccccc1`, for which the Potency result was “inactive”.

Regarding `N#CCc1ccccc1`, the Potency result is “inactive”.

As to `ClCC(Cl)Cl`, the Potency result is “inactive”.

For the compound `ClC(Cl)c1ccccc1`, the Potency result is “inactive”.

Take `[N-]=[N+]=[N-]`: the Potency entry was “inactive”.

Regarding `O=[N+]([O-])c1ccc2c3c(cccc13)CC2`, the Potency result is “inactive”.

As to `Nc1ccc2ccccc2c1`, the Potency entry is “inactive”.

With `c1ccc(NNc2ccccc2)cc1`, the Potency entry was “inactive”.

Take `Nn1cnnc1`: the Potency entry was “inactive”.

For `ClC(Br)Br`, the Potency result was “inactive”.

As to `CCN(CC)N=O`, the Potency entry is “inactive”.

Consider `Nc1ccc(-c2ccccc2)cc1`, for which the Potency result was “inactive”.

For `Cc1cc(C)cc(OP(=O)(Oc2cc(C)cc(C)c2)Oc2cc(C)cc(C)c2)c1`, the Potency entry is “inactive”.

Consider `Clc1ccc(C(c2ccccc2Cl)C(Cl)(Cl)Cl)cc1` (stereo not given), for which the Potency entry was “inactive”.

Take `CCCCCCCCCCCOC(=O)c1ccccc1C(=O)OCCCCCCCCCCC`: the Potency result was “inactive”.

Regarding `ClCCOCCCl`, the Potency result was “inactive”.
